Assay outcomes (PubChem BioAssay)
Beta cell apopt – blocks beta cell apoptosis | 300,000 tested, 0.8% active | AID 435005 | INS-1E cytokine-induced death, ATP luminescence, 48 h; percent of positive-control rescue, neutral wells zero | protection from apoptosis, % (concentration not given with the values);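 active = Every replicate reaches about 75%, or at least half do and their mean reaches it too, limit read from the data; inconclusive = At least half of replicates reach the limit but their mean does not; inactive = Under half of replicates reach the limit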;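 also: 0% = cytokine-treated negative control wells and 100% = positive control rescue; higher means more ATP so stronger rescue from cytokine killing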
Mdm2 MdmX PPI – inhibitors of human Mdm2/MdmX interaction; 330,000 tested, 3% active; inhibition, % at 8 µM; AID 485346; SaOS-2 split-luciferase Mdm2/MdmX complementation, luminescence; O15151+Q00987;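 active = inhibition of at least 50% at 8 µM in the primary screen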
Target sequence (O15151 whole entry, looked up): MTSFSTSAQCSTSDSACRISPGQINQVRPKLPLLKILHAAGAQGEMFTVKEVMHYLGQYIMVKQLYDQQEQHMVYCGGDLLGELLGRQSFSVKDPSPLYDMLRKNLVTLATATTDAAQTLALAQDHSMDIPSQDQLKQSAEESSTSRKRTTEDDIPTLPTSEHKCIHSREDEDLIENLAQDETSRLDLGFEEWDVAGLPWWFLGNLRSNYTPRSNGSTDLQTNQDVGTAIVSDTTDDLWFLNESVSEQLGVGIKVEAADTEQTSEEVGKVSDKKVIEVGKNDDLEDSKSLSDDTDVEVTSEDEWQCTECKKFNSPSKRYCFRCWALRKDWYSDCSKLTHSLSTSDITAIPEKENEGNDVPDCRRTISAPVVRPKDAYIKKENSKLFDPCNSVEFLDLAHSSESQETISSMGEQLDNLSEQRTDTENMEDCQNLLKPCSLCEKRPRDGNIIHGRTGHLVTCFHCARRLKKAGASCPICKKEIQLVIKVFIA
Target sequence (Q00987 whole entry, looked up): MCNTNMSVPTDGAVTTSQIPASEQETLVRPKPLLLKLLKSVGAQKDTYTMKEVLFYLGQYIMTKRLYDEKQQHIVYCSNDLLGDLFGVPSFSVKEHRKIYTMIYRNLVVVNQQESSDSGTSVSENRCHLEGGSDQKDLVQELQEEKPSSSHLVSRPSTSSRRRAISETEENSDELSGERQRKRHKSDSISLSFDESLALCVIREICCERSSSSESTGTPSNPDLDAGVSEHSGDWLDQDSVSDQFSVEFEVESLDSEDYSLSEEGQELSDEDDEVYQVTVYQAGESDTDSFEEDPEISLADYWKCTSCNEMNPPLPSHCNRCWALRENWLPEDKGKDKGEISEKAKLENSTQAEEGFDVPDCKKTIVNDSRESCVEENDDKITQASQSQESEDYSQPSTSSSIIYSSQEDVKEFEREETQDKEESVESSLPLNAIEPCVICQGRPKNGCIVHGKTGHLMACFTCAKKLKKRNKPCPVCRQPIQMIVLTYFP
CSC inhib – cancer stem cell inhibition; cancer stem cell-like cells viability, luminescence; inhibition, % at 7.5 µM; 300,000 tested, 1.1% active; AID 2717; in the data active = inhibition above about 75%; inconclusive = no clear call, values can overlap the other calls; tested in HMLE shEcad cells
Calb FLC – C. albicans growth modulation with fluconazole; C. albicans CaCi-2 (fluconazole-resistant clinical isolate) + fluconazole, Alamar Blue growth, 48 h; growth inhibition, % (test concentration not listed); 300,000 tested, 0.57% active; AID 1979;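 active = growth inhibition above about 58% in most replicates, limit read from the data, passing the limit was not always enough; inconclusive = exactly half the replicates above a set limit; inactive = most replicates below a set limit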;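 also: all wells also contain fluconazole at 8 µg/ml as a sub-toxic cotreatment; 0% = median of DMSO wells and 100% = median of geldanamycin control wells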
PP5 primary – PP5 (human) phosphatase inhibition | AID 1987 | 320,000 tested, 0.18% active | inhibition, % at 6.7 µM | P53041 | purified PP5c, OMFP substrate fluorescence;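 active = inhibition above the campaign's mean inhibition across all tested compounds plus 3 SD, cut at about 9.5% in these data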;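 also: 0% = DMSO only and 100% = 100 µM cantharidin control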
PP1 counter – PP1-alpha (human) inhibition in PP5 counter-screen | purified PP1alpha, OMFP fluorescence | inhibition, % at 6.7 µM | 320,000 tested, 0.9% active | AID 2235;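 active = inhibition above the mean inhibition of all tested compounds plus 3 SD, computed separately for each screening campaign, cut at about 15% in these data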
Mdm2-MdmX conf – human Mdm2/MdmX binding inhibition, confirmed; shares compounds with Mdm2 MdmX PPI; luminescent assay; inhibition, % at 8 µM; 10,000 tested, 55% active; AID 489028; in the data active = inhibition above about 40%
Full FLuc ctr – inhibits full-length luciferase, flagging false Mdm2/MdmX hits. AID 504607. shares compounds with Mdm2 MdmX PPI. inhibition, % at 8 µM. SaOS-2 full-length luciferase counterscreen, luminescence. 6,200 tested, 77% active;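 active = mean inhibition at 8 µM reaching about 37%, which flags the compound as non-specific, limit read from the data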;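 also: p53-null SaOS-2 cells with luciferase driven by a doxycycline-inducible promoter; compound on cells about two nights before reading with doxycycline added after day one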
Starred values were filed as active, the others as inactive; ? = inconclusive; / = no result shown. An excerpt weighted towards active compounds, which were near 4.9% of everything screened.

SMILES	Beta cell apopt	Mdm2 MdmX PPI	CSC inhib	Calb FLC	PP5 primary	PP1 counter	Mdm2-MdmX conf	Full FLuc ctr
O=C(CSc1nc(-c2ccccc2)cs1)Nc1nccs1	-3.4	59.1*	8.1	111.8*	1.6	2.0	-6.8	/
Cc1cc(NC(=O)C(C)Sc2nc(-c3cccs3)nc3ccccc23)no1 (stereo not drawn)	/	84.3*	/	/	/	/	52.5*	68.1*
CN(C)C1=NC[C@H](Cc2ccccc2)N1CCCC1CCCC1	39.5	53.5*	35.6	/	0.3	3.4	27.8	68.1*
O=C(Nc1ncc(Cc2cc(Cl)ccc2Cl)s1)c1ccc([N+](=O)[O-])cc1	27.2	58.8*	40.1	-2.2	1.0	-1.5	33.0	/
Cn1ncc2c(O/N=C(\N)c3ccc(C(F)(F)F)cc3)ncnc21	22.0	98.5*	-0.1	23.5	1.7	-0.8	46.0*	24.2
Cc1ccc(C(=O)c2cnc3ccccc3c2-c2ccccc2)cc1	-7.8	55.8*	14.9	9.3	3.4	1.7	29.9	/
O=C(NCCN1CCCC1)c1ccc(Cn2c(=S)[nH]c3cc4c(cc3c2=O)OCO4)cc1	1.7	-3.0	-4.3	-0.3	3.3	8.2	/	/
O=C1OC(Nc2nc(-c3ccc(F)cc3)cs2)c2ccccc21 (stereo not drawn)	21.3	62.6*	42.0	-6.8	/	/	23.0	/
C/C(=N\NC(=O)c1cc2ccccc2cc1O)c1cc2ccccc2o1	16.1	54.0*	92.8*	-4.2	-3.3	6.8	39.6	57.9*
Cc1cc(C(=O)CSc2nnc3ccccn23)c(C)n1-c1ccccc1	0.7	81.6*	-7.6	5.1	2.8	0.3	85.9*	29.6
Cc1cc(Nc2cccc([N+](=O)[O-])c2)n2c(nc3ccccc32)c1C#N	107.7*	98.0*	83.1*	11.7	1.3	-6.6	90.8*	30.7
CC(C)(C)c1ccc(OCCCC(=O)NNC(=O)c2ccccc2O)cc1	/	58.1*	31.7	80.6*	1.3	-5.9	66.1*	45.2*
O=c1c2cc(Cl)ccc2nc(-c2ccc(Cl)c(Cl)c2)n1O	38.1	72.1*	120.1*	100.6*	1.2	-1.8	83.2*	21.3
CN(C)n1cnc2ccsc2c1=O	/	-1.7	-12.8	18.5	-1.1	-2.4	/	/
COc1ccc(-c2csc(NC(=O)CCCc3nc4ccccc4c(=O)[nH]3)n2)cc1OC	3.8	25.6	-4.0	/	-0.1	0.2	/	/
CC(=O)Nc1ccc(S(=O)(=O)N2c3ccccc3NC(=O)CC2C)c(Cl)c1 (stereo not drawn)	-0.3	3.3	-2.8	3.4	-1.4	-3.7	/	/
O=C(CN1c2ccccc2Sc2ccccc21)N/N=C/c1ccc(Cl)cc1Cl	0.5	42.0	24.9	8.0	-2.6	-2.8	/	/
O=C(Nc1ccc(Cl)cc1)Nc1ccc(Cl)c(Cl)c1	113.1*	89.3*	44.2	/	1.1	4.2	89.6*	26.8
COc1ccc(-n2c(C)cc(/C=C3/SC(=S)N(C)C3=O)c2C)cc1	-3.4	/	31.2	-10.7	-2.3	0.4	/	/
O=c1oc2ccccc2cc1-c1nc2ccccc2o1	3.0	-84.2	-5.0	-37.4	-2.1	-1.9	/	/
O=C(COc1ccc([N+](=O)[O-])cc1)Nc1cc(S(=O)(=O)N2CCCCC2)ccc1N1CCCCC1	5.5	18.4	0.3	-4.4	0.1	0.3	/	/
COC(=O)CCC(=O)OC1(C)C(=O)C2=CN(Cc3ccc(OC)cc3)C(c3ccc(OC)cc3)=CC2=C(Br)C1=O (stereo not drawn)	-5.0	25.8	-2.0	-7.0	3.9	9.2	/	/
Cc1cc(C(=O)NC2CCCc3c2cnn3-c2cccc(C)c2C)no1 (stereo not drawn)	/	93.5*	-2.4	-4.5	4.2	-1.2	94.4*	23.6
COc1ccc(N2CCN(C(=O)NCc3ccc(C)cc3)CC2)cc1	2.4	5.6	1.1	1.1	-5.5	2.5	/	/
Cc1cccc(C(=O)N[C@H](C(=O)NCCc2ccc(Cl)cc2)C(C)C)c1	1.1	33.9	-0.2	-17.9	1.0	-3.9	/	/
COc1ccc2c(C(=O)CCl)c[nH]c2c1	-35.3	56.5*	-2.7	61.9	-3.3	-5.6	52.7*	24.1
